Source: PubChem
Only some compounds are listed: those with a hit (about 2% of all), similar ones and a draw of the others.
MCL1 BIM primary = inhibitors of MCL1 binding to BIM-BH3, primary screen, biochemical, fluorescence polarization. Induced myeloid leukemia cell differentiation protein Mcl-1 (Homo sapiens), Q07820. GST-MCL1 / FITC-Bim-BH3 fluorescence polarization. inhibition, % at 10.9 µM. actives 0.68% (n = 320,000). AID 2057, 2009;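 active = inhibition above the mean inhibition of all tested compounds plus 3 SD, set per campaign, cut at about 40% in these data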;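 note: higher means more loss of mP so more displacement of Bim peptide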
Target sequence (Q07820 whole entry, looked up): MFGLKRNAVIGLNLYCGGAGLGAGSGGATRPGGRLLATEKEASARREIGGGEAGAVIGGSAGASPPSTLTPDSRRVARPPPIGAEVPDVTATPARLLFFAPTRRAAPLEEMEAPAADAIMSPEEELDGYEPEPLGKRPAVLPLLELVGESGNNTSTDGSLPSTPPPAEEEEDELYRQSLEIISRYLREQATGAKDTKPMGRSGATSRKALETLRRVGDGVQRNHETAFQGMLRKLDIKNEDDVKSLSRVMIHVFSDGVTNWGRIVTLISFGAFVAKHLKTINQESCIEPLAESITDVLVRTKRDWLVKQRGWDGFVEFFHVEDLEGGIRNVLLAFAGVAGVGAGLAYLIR
Mcl-1 Bim block = inhibitors of Bim peptide binding to Mcl-1, primary screen, biochemical, bead-based flow cytometry, multiplex | Induced myeloid leukemia cell differentiation protein Mcl-1 (Homo sapiens), Q07820 | Bim peptide-Mcl-1 binding | inhibition, % at 10 µM | actives 0.1% (n = 190,000) | AID 1009, 2008; in the data active = inhibition above about 40%
Mcl1 Noxa PPI = Mcl-1/Noxa binding inhibitors, primary screen, biochemical, TR-FRET, 1536-well; TR-FRET Mcl-1/Noxa peptide binding, 2 h; inhibition, % at 21.7 µM; actives 1.5% (n = 220,000); AID 1022, 2008;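 active = compounds that cut the protein-peptide binding signal by more than 50% relative to plate controls in a single-dose test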;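 note: His-tagged Mcl-1 with rhodamine Noxa BH3 peptide and terbium anti-His antibody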
Mcl1-Bid inh = Mcl-1/Bid binding inhibitors, primary screen, biochemical, TR-FRET, 1536-well; TR-FRET Mcl-1/Bid-Dy647 peptide binding; inhibition, % at 21.7 µM; actives 0.97% (n = 220,000);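 active = compounds that cut the binding signal by more than half at the single screening dose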;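 note: His-tagged Mcl-1 with europium anti-His antibody binding Bid BH3 peptide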
Large screens that a line does not name were inactive.

CC(C)OC(=O)/C(C#N)=C/c1cn(Cc2ccccc2)c2ccccc12	none
COc1ccc(C(c2c(O)nc[nH]c2=O)c2c(O)nc[nH]c2=O)cc1	none (no result: Mcl-1 Bim block)
Cn1cccc1Cc1nnc(SCC(=O)Nc2cccc(Cl)c2)n1-c1ccc(F)cc1	Mcl1-Bid inh 65
O=C(c1ccc(F)cc1)N1CCN(C2CC3CCC2C3)CC1 (stereo unspecified)	none
O=C(Nc1ccc(S(=O)(=O)Nc2nccs2)cc1)c1cccc(N2C(=O)c3ccccc3C2=O)c1	Mcl1 Noxa PPI 53
O=C(O)c1cc(Cl)c2c(c1)[C@@H]1C=CC[C@@H]1[C@H](c1ccc(S(=O)(=O)N3CCOCC3)cc1)N2	MCL1 BIM primary 48
COc1cc(/C=C(\CC(=O)O)c2nc3ccccc3s2)cc(OC)c1O	Mcl1 Noxa PPI 58
O=C(Cc1ccccc1[N+](=O)[O-])OCc1cccc([N+](=O)[O-])c1	none (no result: Mcl-1 Bim block, Mcl1 Noxa PPI, Mcl1-Bid inh)
CCN(CC)c1ccc(NC(=O)CN2CCN(CC(=O)Nc3ccccc3OC)CC2)cc1	none (no result: Mcl-1 Bim block, Mcl1 Noxa PPI, Mcl1-Bid inh)
Cc1occc1C(=O)Nc1ccc([N+](=O)[O-])cc1Br	none (no result: Mcl-1 Bim block, Mcl1 Noxa PPI, Mcl1-Bid inh)
O=C(CN1CCN(c2ccccn2)CC1)N1c2ccccc2CCc2ccccc21	Mcl1-Bid inh 55.0
CCN(CC)c1ccc(CN(C(=O)c2cccs2)C2CCS(=O)(=O)C2)cc1 (stereo unspecified)	none (no result: Mcl-1 Bim block, Mcl1 Noxa PPI, Mcl1-Bid inh)
O=C(NCC1CCCO1)c1ccc(Cn2c(=S)[nH]c3ccccc3c2=O)cc1 (stereo unspecified)	Mcl1 Noxa PPI 81
CN(C)c1ccc2nc3ccc(=[N+](C)C)cc-3sc2c1	Mcl1 Noxa PPI 58.4
COC(=O)CCC(=O)OC1(C)C(=O)C=C2C=C(C3CC3)N(Cc3ccco3)C=C2C1=O (stereo unspecified)	MCL1 BIM primary 42 (no result: Mcl-1 Bim block)
COc1ccc(/C=C2/SC(=O)N(CCC(=O)Nc3ccc(S(=O)(=O)Nc4nccs4)cc3)C2=O)cc1	Mcl1 Noxa PPI 96.0
CC(=O)Nc1ccc(NC(=O)c2ccc(COc3ccc4c(C)cc(=O)oc4c3)cc2)cc1	none
COc1ccccc1N(CC(=O)N1CCN(c2ccc(F)cc2)CC1)S(=O)(=O)c1ccc(C)cc1	none (no result: Mcl-1 Bim block, Mcl1 Noxa PPI, Mcl1-Bid inh)
Cc1ccccc1C1C(C#N)=C2NC(=O)c3c(sc4c3CCCCC4)N2C2=C1C(=O)CC(C)(C)C2 (stereo unspecified)	none
NC(=O)c1c(NC(=O)C2c3ccccc3Oc3ccccc32)sc2c1CCCCC2	Mcl1 Noxa PPI 68.0
COc1cc(C(=O)O[C@H]2CC(C)=CC[C@@]3(C)CC[C@@](O)(C(C)C)[C@H]23)ccc1O	none (no result: Mcl-1 Bim block, Mcl1 Noxa PPI, Mcl1-Bid inh)
Cc1ccc(C(=O)C(C(=O)/C=C/c2ccccc2)=C2SCCCS2)cc1	Mcl-1 Bim block 58
Cc1ccc(-n2c(O)c(C=Nc3ccccc3-c3n[nH]c(=S)[nH]c3=O)c3ccccc3c2=O)c(C)c1	Mcl1 Noxa PPI 62.8
Cc1ccc2[nH]c(O)c(N=Nc3nc4ccccc4s3)c2c1	Mcl1 Noxa PPI 95, Mcl1-Bid inh 51 (no result: Mcl-1 Bim block)
O=C(CN1CCN(c2ccccc2)CC1)NC(=O)NCc1ccco1	none
CCOc1ccccc1NC(=O)CSc1nnc2ccc(-c3cccnc3)nn12	Mcl-1 Bim block 40
Fc1cccc(Nc2nc(-c3ccncc3)nc3ccccc23)c1	Mcl-1 Bim block 47.0
COc1cc(/C=C/C(=O)c2ccc(NS(=O)(=O)c3ccc(C)cc3)cc2)cc(OC)c1O	Mcl1 Noxa PPI 56
CCOC(=O)Cn1c2ccccc2n2nc(CCC(=O)O)c(=O)nc12	none
COc1cc(OC)nc(Oc2cc(C=O)ccc2OC)n1	none (no result: Mcl-1 Bim block, Mcl1 Noxa PPI, Mcl1-Bid inh)
C/C=C/C=C/C(=O)N1CC[C@]23c4ccccc4N[C@H]4N(C)c5cccc6c5[C@]42CCN([C@H]6C2OC2(C)C)[C@H]13 (stereo partly specified)	Mcl1 Noxa PPI 64 (no result: Mcl-1 Bim block)
O=C(O)c1ccc(/C=N\Nc2ccc(S(=O)(=O)N3CCOCC3)cc2[N+](=O)[O-])cc1	none (no result: Mcl-1 Bim block)
CC(C)C(=O)NC(c1cccs1)c1cc([N+](=O)[O-])c2cccnc2c1O (stereo unspecified)	Mcl1 Noxa PPI 63, Mcl1-Bid inh 55
O=C(COC(=O)CC(c1ccccc1)c1ccccc1)Nc1cccc(F)c1	none
Cc1cc(C)cc(N2C(=O)CCN(Cc3ccccc3)C2=O)c1	none (no result: Mcl-1 Bim block)
CCN(CC)CCNC(=O)CCCCn1c(=S)[nH]c2c([nH]c3ccc(OC)cc32)c1=O	Mcl1 Noxa PPI 61
CC1CCCCN1S(=O)(=O)c1ccc(S(=O)(=O)N2CCN(C)CC2)cc1 (stereo unspecified)	none (no result: Mcl-1 Bim block, Mcl1 Noxa PPI, Mcl1-Bid inh)
N#CCC(=N)N1CCN(c2ccc(F)cc2)CC1	none
Cc1ccc(-c2nc(Nc3ccc(O)cc3)c3ccccc3n2)cc1	none (no result: Mcl-1 Bim block, Mcl1 Noxa PPI, Mcl1-Bid inh)
CC(C)Cn1c(N)c(C(=O)COC(=O)COc2cccc(C(F)(F)F)c2)c(=O)n(C)c1=O	none (no result: Mcl-1 Bim block, Mcl1 Noxa PPI, Mcl1-Bid inh)
COCCN(CCOC)C(=O)c1c[nH]c2ccc(S(=O)(=O)N(C)c3ccc(F)cc3)cc2c1=O	Mcl1-Bid inh 62
CC1=C/C(=C(/c2ccc(O)c(C)c2)c2ccccc2S(=O)(=O)O)C=CC1=O	none (no result: Mcl-1 Bim block, Mcl1 Noxa PPI, Mcl1-Bid inh)
Cc1cc(C)c(Nc2cc(S(=O)(=O)O)c(N)c3c2C(=O)c2ccccc2C3=O)c(C)c1	MCL1 BIM primary 52.0, Mcl1 Noxa PPI 106.7, Mcl1-Bid inh 94.2
COc1ccc(C(=O)Nc2nc3cc(OC)c(OC)cc3c(=O)[nH]2)cc1	Mcl1-Bid inh 99
O=C(c1cccc(C(F)(F)F)c1)C1CCCN(C(=O)CN2CCOC2=O)C1 (stereo unspecified)	none (no result: Mcl-1 Bim block, Mcl1 Noxa PPI, Mcl1-Bid inh)
CSCC[C@H](NC(=O)OC(C)(C)C)c1nnc(SCC(=O)N(C)C)o1	Mcl1 Noxa PPI 67
CC(Oc1cccc(Cl)c1)C(=O)Nc1cc(Cl)ccc1N1CCOCC1 (stereo unspecified)	none (no result: Mcl-1 Bim block, Mcl1 Noxa PPI, Mcl1-Bid inh)
CC1=CC(C#N)(C#N)C(C#N)(C#N)C(c2ccccc2)N1 (stereo unspecified)	MCL1 BIM primary 151.2
COc1ccc(NC(=O)c2ccco2)cc1NC(=O)c1ccco1	Mcl-1 Bim block 41
O=C(Nc1ccc(S(=O)(=O)Nc2ncccn2)cc1)c1ccc2ncsc2c1	Mcl1 Noxa PPI 60, Mcl1-Bid inh 90 (no result: Mcl-1 Bim block)
Cc1ccc(Cl)cc1NC(=O)COC(=O)c1ccc(COc2ccc3c(C)cc(=O)oc3c2)cc1	Mcl1-Bid inh 57
COc1ccc(/C=C2\SC(=S)N(C(Cc3ccccc3)C(=O)O)C2=O)cc1 (stereo unspecified)	none (no result: MCL1 BIM primary)
Cc1cc(NC2CCCCC2)nc(-c2ccccc2O)n1	Mcl1-Bid inh 51.6
O=C(N/N=C/c1c(O)n(-c2ccccc2Cl)c(=O)c2ccccc12)c1cccnc1	Mcl1 Noxa PPI 55.4 (no result: MCL1 BIM primary)
O=C(O)C1CCN(C(=O)c2ccccc2N2C(=O)[C@@H]3Cc4c([nH]c5ccccc45)C(c4cccc(Cl)c4)N3C2=O)CC1 (stereo partly specified)	none (no result: Mcl-1 Bim block, Mcl1 Noxa PPI, Mcl1-Bid inh)
Cc1ccc2nc(-c3ccc(NC(=O)CCN4C(=O)c5ccccc5C4=O)cc3)sc2c1	Mcl1-Bid inh 56
O=C(O)/C=C\C(=O)N1CCc2ccccc21	Mcl1-Bid inh 94
C=CCn1c(=O)/c(=C2/Sc3ccccc3N2CC)s/c1=C1/C(=O)NN=C1C	none
COc1ccc(CCNC(=O)CCCN2C(=O)c3ccccc3C2=O)cc1OC	Mcl1-Bid inh 62
Cc1cccc(/N=C/c2c(O)[nH]c3ccccc23)n1	none
CCc1nnc(NC(=O)c2ccc(COc3ccccc3Cl)o2)s1	none (no result: Mcl-1 Bim block, Mcl1 Noxa PPI, Mcl1-Bid inh)
CC1(C)C2CCC(C2)C1(C)NC(=O)CNCC1CCCCC1 (stereo unspecified)	none
O=c1c(C(c2ccc(O)cc2)c2c(O)nc3n(c2=O)CCCS3)c(O)nc2n1CCCS2	Mcl1 Noxa PPI 52
CCOc1ccc2ccccc2c1/C=N/NC(=O)c1ccncc1	none (no result: Mcl-1 Bim block, Mcl1 Noxa PPI, Mcl1-Bid inh)
CC(=O)Nc1ccc(NC(=O)C(C)Sc2n[nH]c(-c3ccc(C)cc3)n2)cc1 (stereo unspecified)	none (no result: Mcl-1 Bim block, Mcl1 Noxa PPI, Mcl1-Bid inh)
COc1ccc(CC(=O)OCc2nnc(-c3ccccc3)o2)cc1	none
